# In PubChem BioAssay AID2551 (National Center for Advancing Translational Sciences (NCATS), 2010):
# About 17,000 (5.5%) of roughly 310,000 compounds were called active. Where a call stands in place of a potency, no number is given. Roughly 11% stayed inconclusive and do not appear here. Calls follow the shape of the dose curve; as a rule, active = well fitted inhibition curve with a large enough effect; inconclusive = small, poorly fitted or top-dose-only effect, or effect the other way; inactive = no such curve, though single readings can be large or run the other way. This excerpt belongs to a sample that is enriched for actives.
# Biological target: Nuclear receptor ROR-gamma (Mus musculus) (UniProt P51450)
# Sequence (P51450 whole entry, looked up): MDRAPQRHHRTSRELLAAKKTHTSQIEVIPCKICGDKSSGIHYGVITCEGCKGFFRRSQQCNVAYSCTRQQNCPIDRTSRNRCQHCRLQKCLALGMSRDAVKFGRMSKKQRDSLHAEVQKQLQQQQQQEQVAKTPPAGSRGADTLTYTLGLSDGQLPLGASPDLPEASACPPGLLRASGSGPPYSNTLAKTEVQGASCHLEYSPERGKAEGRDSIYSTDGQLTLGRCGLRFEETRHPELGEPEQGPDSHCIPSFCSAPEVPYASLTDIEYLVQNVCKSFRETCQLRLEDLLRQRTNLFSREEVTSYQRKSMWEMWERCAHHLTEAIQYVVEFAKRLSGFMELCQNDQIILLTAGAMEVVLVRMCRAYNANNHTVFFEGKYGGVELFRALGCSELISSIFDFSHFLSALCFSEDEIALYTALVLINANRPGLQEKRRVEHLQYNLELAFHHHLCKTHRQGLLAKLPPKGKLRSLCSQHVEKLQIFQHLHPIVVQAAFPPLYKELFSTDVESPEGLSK
# Assay: qHTS for inhibitors of ROR gamma transcriptional activity; also: nearly all actives have a fitted effect of over 60% in size
# Conditions: Drosophila S2 Gal4-RORgamma UAS-luciferase reporter, 20 h; series mostly up to 53.6 µM
# Summary of the method: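 Stably transfected Drosophila Schneider cells are the test system, with ROR gamma fused to Gal4 and luciferase under UAS control; luminescence is read after 20 hr of 700 uM copper sulfate induction at ambient temperature.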
# Potency is read from the fitted curve at half-maximal effect.
row,SMILES,Potency
1,ClC(Cl)=C(Cl)C(Cl)=C(Cl)Cl,inactive
2,C[C@]12O[C@H](C[C@@]1(O)C(=O)O)n1c3ccccc3c3c4c(c5c6ccccc6n2c5c31)CNC4=O,inactive
3,c1ccc(CN2CC[C@@]3(CCCNC3)C2)cc1,inactive
4,O=c1[nH]c(=O)n(-c2ccccc2)c(O)c1C=NC12CN3CN(CN(C3)C1)C2,inactive
5,C1CC[C@H]([C@@]23C[C@H](C[C@H]4CCCN[C@H]42)[C@@H]2CCCCN2C3)NC1,inactive
6,C[C@@H]1C[C@@H]2O[C@H]2/C=C\C=C\C(=O)Cc2c(Cl)c(O)cc(O)c2C(=O)O1,10 µM (active)
7,c1ccc2sc(SNC3CCCCC3)nc2c1,8.91 µM (active)
8,O=P1(Oc2ccccc2)CC(O)C(O)C(COCc2ccccc2)O1 (centres undefined),inactive
9,CC[N+]1(CCOC(=O)C(O)(c2ccccc2)c2ccccc2)CCCCC1,inactive
10,CNCC[C@H](Oc1ccc(C(F)(F)F)cc1)c1ccccc1,inactive
11,c1csc(CN2CC3(CCNCC3)C2)n1,inactive
12,COC([CH2][Hg])CNC(=O)c1ccccc1OCC(=O)O (centres undefined),inactive
13,c1ccc2sc(C3CCCNC3)nc2c1 (centres undefined),inactive
14,c1csc(CN2CCCC3(CCNCC3)C2)n1,inactive
15,CC(=O)[O][Sn]([c]1ccccc1)([c]1ccccc1)[c]1ccccc1,0.891 µM (active)
16,c1ccc(CCCCN2CCC(c3ccccc3)CC2)cc1,inactive
17,CCN1C[C@@]2(COC)CC[C@H](OC)[C@]34[C@@H]1[C@]1(OCO[C@@]15C[C@@H](OC)C1C[C@H]3[C@H]5[C@@H]1OC)[C@H](O)[C@@H]24,inactive
18,CO[C@H]1[C@@H](O)[C@@H](C)O[C@H](O[C@H]2[C@H](Oc3cccc4c(O)c5c(=O)oc6ccc(C)c7c(=O)oc(c34)c5c67)O[C@H](C)[C@H](O)[C@@H]2O)[C@@H]1O,11.2 µM (active)
19,CCCCC(=O)N/N=C/c1c(O)n(CC)c(=S)n(CC)c1=O,2 µM (active)
20,c1ccc2c(c1)[I+]c1ccccc1-2,inactive
21,O=C(O)c1ccccc1NC(=O)C1C2CCC(O2)C1C(=O)O (centres undefined),inactive
22,N#CCCCl,inactive
23,Cn1c(O)c(C=NCCN2CCNCC2)c(=O)n(C)c1=O,inactive
24,COc1cccc(OC)c1C(=O)NC(=S)N1C[C@H]2C[C@H](C1)c1cccc(=O)n1C2,inactive
